High-throughput results (PubChem BioAssay)
CYP2C9 activ – activators of human CYP2C9 | P11712 | activation factor at 5 µM | AID 1024 | recombinant CYP2C9, luciferin-H conversion, luminescence; stronger effect = higher value; factor 1 = untreated enzyme, 0 = blocked | hit rate 1.4% among 96,000;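 active means activation factor of 2 or more for CYP2C9 at a 5 µM dose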;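 further: 0 = sulfaphenazole-blocked wells and 1 = vehicle-only wells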
Target sequence (P11712 whole entry, looked up): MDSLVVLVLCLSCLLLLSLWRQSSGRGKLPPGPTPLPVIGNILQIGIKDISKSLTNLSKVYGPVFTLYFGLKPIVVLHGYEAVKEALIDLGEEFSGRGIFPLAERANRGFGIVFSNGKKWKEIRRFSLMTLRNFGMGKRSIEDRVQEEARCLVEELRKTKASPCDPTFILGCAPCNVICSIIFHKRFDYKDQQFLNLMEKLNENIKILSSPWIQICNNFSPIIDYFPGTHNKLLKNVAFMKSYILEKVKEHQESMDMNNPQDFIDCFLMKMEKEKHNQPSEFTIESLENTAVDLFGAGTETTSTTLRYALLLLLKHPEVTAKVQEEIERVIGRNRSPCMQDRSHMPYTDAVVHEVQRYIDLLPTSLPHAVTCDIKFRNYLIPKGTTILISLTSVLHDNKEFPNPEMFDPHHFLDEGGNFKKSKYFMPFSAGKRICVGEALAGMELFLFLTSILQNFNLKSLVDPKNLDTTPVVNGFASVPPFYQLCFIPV
Measles CPE – protection of cells from measles virus | Measles virus-infected cells, CPE protection, absorbance | protection (pct of control), % at 4 µM | hit rate 1.5% among 140,000; in the data active means protection mostly above about 24%, no sharp cut-off; inactive means mostly below about 26%
CYP2C19 inhib – human CYP2C19 inhibition | P33261 | CYP2C19 Supersomes, luciferin-H EGE luminescence, 30 min | inhibition, % at 5 µM | hit rate 21% among 96,000 | AID 778;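 active means CYP2C19 inhibition above a set limit at 5 µM in the primary screen, cut at about 50% in these data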;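 further: plate controls were negative control wells for no effect and 2.5 mM tranylcypromine positive control for full effect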
CYP2C19 activ – cytochrome P450 2C19 (human) activation. P33261. recombinant CYP2C19, luciferin-H EGE luminescence; stronger effect = higher value; 0 = fully inhibited enzyme, 1 = untreated enzyme. activation factor at 5 µM. 96,000 tested, under 10 active;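 active means activation factor of at least 2 at 5 µM in the primary screen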;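 further: 0 = wells with 2.5 mM tranylcypromine and 1 = vehicle-only wells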
CYP2C9 inhib – human CYP2C9 inhibition; P11712; hit rate 20% among 96,000; inhibition, % at 5 µM; CYP2C9 Supersomes, luciferin-H conversion, luminescence; AID 777;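 active means blocking of liver enzyme CYP2C9 beyond about 50% at 5 µM, limit read from the data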
Starred values were filed as active, the others as inactive; . = not tested or not shown. An excerpt weighted towards active compounds, which were near 22% of everything screened.

SMILES | CYP2C9 activ | Measles CPE | CYP2C19 inhib | CYP2C19 activ | CYP2C9 inhib
O=C(COc1ccccc1Cl)NCCCN1CCOCC1 | 1 | 4 | 57* | 0.4 | 3
CC(C)c1ccc(/C=N/NC(=O)CN(c2cccc(Cl)c2Cl)S(C)(=O)=O)cc1 | 1 | 9 | -7 | 1.1 | 1
COc1ccccc1NS(=O)(=O)c1cc(NC(=O)Cn2cnc3c2c(=O)n(C)c(=O)n3C)ccc1C | . | 25 | . | . | .
O=C(CCn1c(=O)c2sccc2n(CC(=O)OCc2ccccc2)c1=O)NCc1ccccc1 | 0.4 | 9 | 30 | 0.7 | 62*
COCCN1C=C(C(=O)OC)C(c2cc(Br)c(OC)c(OC)c2)C(C(=O)OC)=C1 | 0.1 | 9 | 45 | 0.5 | 91*
O=C(Cc1nn[nH]n1)NCc1ccccc1Cl | 1 | 4 | 2 | 1 | 5
Fc1ccc(OCCOCCNCC2CCCO2)cc1 (centres undefined) | . | 6 | . | . | .
CC(C)(C)NC(=O)CSc1ccc(C(C)(C)C)cc1 | . | 5 | . | . | .
COc1ccccc1C1Nc2cccc3cccc(c23)N1 | 0.6 | 6 | 70* | 0.3 | 45
CC(C)(C)NC(=O)CC(CC(=O)O)c1ccccc1 (centres undefined) | 1 | 2 | -4 | 1 | -2
Cc1cccc(OCC(=O)NC(C)C(=O)N/N=C/c2c(OCc3ccccc3)ccc3ccccc23)c1 (centres undefined) | 0.1 | 3 | 49 | 0.5 | 89*
CC(=O)Nc1nc(NC(=O)/C=C/c2ccccc2)n(-c2ccccc2)n1 | . | 4 | . | . | .
CCN(CC(=O)Nc1c(C(=O)OC)[nH]c2ccc(C)cc12)c1ccc2c(c1)OCO2 | 0.4 | 2 | 23 | 0.8 | 62*
COc1cc(NC(=O)c2cccc(Cl)c2)c(OC)cc1NC(=O)CN1CCOCC1 | 0.9 | 73* | -2 | 1 | 14
NC(=O)C1(N2CCCCC2)CCN(c2ccc3nnc(-c4ccccc4)n3n2)CC1 | 0.3 | 10 | 78* | 0.2 | 68*
CCOC(=O)N1CCN(S(=O)(=O)c2cc(Cl)ccc2Cl)CC1 | . | 11 | . | . | .
O=C(COC(=O)CNS(=O)(=O)c1ccccc1)Nc1ccc(Cl)cn1 | 1 | 24 | 4 | 1 | -2
CCOC(=O)c1c(NC(=O)C2COc3ccccc3O2)sc2c1CC(C)(C)NC2(C)C (centres undefined) | . | 47* | . | . | .
COc1cc(NC(=O)c2nccnc2C(=O)O)cc(OC)c1 | 1 | 8 | 6 | 0.9 | -1
COC(=O)c1ccccc1NC(=O)Cn1c(=O)oc2ccc(Cl)cc21 | 0.6 | 8 | 74* | 0.3 | 41
Cc1ccc(S(=O)(=O)CCC(=O)N2CCc3ccccc32)cc1 | 2.2* | 3 | 1 | 1 | -116
COc1ccc(NS(=O)(=O)c2ccc(O)c(C(=O)OCC(=O)Nc3ccc4c(c3)OCCO4)c2)cc1 | . | 6 | . | . | .
Cc1ccc2c(C)[nH]c(=O)cc2c1 | 1 | 5 | 4 | 1 | 4
CSc1nc2ccc(S(=O)(=O)N3CCCC3)cc2s1 | 0.5 | 17 | 99* | 0 | 53*
Cc1cc(NC(=O)C2(c3ccccc3)CCCC2)no1 | 0.7 | 3 | 42 | 0.6 | 29
SMILES | CYP2C9 activ | Measles CPE | CYP2C19 inhib | CYP2C19 activ | CYP2C9 inhib
C=CCc1ccc(OCC(O)CN2CCC(Cc3ccccc3)CC2)c(OC)c1 (centres undefined) | 1.1 | 4 | 55* | 0.5 | -7
COc1cccc(-n2c(C)nn(C)c2=O)c1 | 1 | 4 | 15 | 0.8 | -3
COc1ccc(CCNC(=O)CN(c2ccccc2OC)S(C)(=O)=O)cc1OC | 0.6 | 14 | 40 | 0.6 | 42
CCOC(=O)Cc1ccc(NS(=O)(=O)c2ccc(SC)cc2)cc1 | 0.3 | 14 | 32 | 0.7 | 71*
COC(=O)C1=C(C)N(C)C(C)=C(C(=O)OC)C1c1ccc(Cl)cc1 | 0.4 | 2 | 28 | 0.7 | 58*
c1ccc(-c2nc(NCC3CCCO3)c3ccccc3n2)nc1 (centres undefined) | 1 | 39 | -1 | 1 | 0
O=C(COC(=O)C12CC3CC(CC(C3)C1)C2)Nc1ccc([N+](=O)[O-])cc1Cl | . | 4 | . | . | .
O=C(c1cc(Cl)ccc1[N+](=O)[O-])N1CCc2ccccc2C1 | . | 5 | . | . | .
COc1ccc(C2CC3CC(c4ccccc4)N2O3)cc1 (centres undefined) | 0.5 | 7 | 91* | 0.1 | 48
Cn1c(=O)oc2cc(S(=O)(=O)NCc3ccccc3)ccc21 | 1.7 | 20 | 59* | 0.4 | -68
CC(=O)c1ccc(NC(=O)CSc2nccn2CCc2ccccc2)cc1 | 0.5 | 13 | 53* | 0.5 | 45
